# In ChEMBL document CHEMBL3988442, “University of Dundee, Small-Polar-MMV Screening Library” (2021):
# In all, about 48,000 compounds went through this assay and about 13,000 (27%) showed an effect of 50% or more. The list shows a part of the results.
# System: Wolbachia pipientis
# Assay: Anti-Wolbachia Cell-Based Screen
# Format: functional
# Design: scale not given: in the data most compounds retested in dose-response had high values
# Details: 5 µM
row,SMILES,Percent Effect [%]
1,CNC(=O)CN1CCC(NC(=O)Cc2ccccc2OC(C)C)CC1,-20.84
2,CCSCC(C)NCc1nncn1C1CCCCC1 (stereo not drawn),-19.08
3,Cn1cnnc1C1CCCN(C(=O)NCc2cc[nH]n2)C1 (stereo not drawn),-3.292
4,COC(=O)NCCCC(=O)NC1(c2cccc(Cl)c2)CC1,-10.63
5,CCCNC(=O)N1CCc2ccc(S(=O)(=O)N3CCN(C)CC3)cc2C1,-8.252
6,COc1cccc2c(=O)n(CCN3CCNCC3)cnc12,4.244
7,O=S1(=O)CCC(n2nc(Cc3cccs3)nc2-c2cnccn2)C1 (stereo not drawn),-137.3
8,Cc1cnc(CN(C)C2CCN(CCn3cc(C#N)cn3)C2)o1 (stereo not drawn),2.575
9,O=C(c1ncccn1)N1C[C@@H]2COC[C@]2(c2nnc(C3CC3)o2)C1,-0.5118
10,N#Cc1ccc(Nc2nc3c(s2)C(=O)CN(CC2CC2)C3)cc1,122.3
11,N#Cc1ccc(S(=O)(=O)Nc2ccc(N3CCOCC3)cn2)cc1,1.293
12,Cc1nc2[nH]cc(C(=O)N3CCCCC3c3ccc(F)cc3)c(=O)n2n1 (stereo not drawn),-1.637
13,O=C(O)c1cc(-c2cccs2)nc2c(Cl)cnn12,80.97
14,COCCNC(=O)C(C)n1nc(-c2ccco2)cc(N)c1=O (stereo not drawn),94.6
15,Cc1ccc(N2C(=O)N[C@@H]3CCN(C(=O)C4CCCC4)[C@@H]3C2=O)cc1,-4.286
16,COCC1CN(Cc2ccncc2)Cc2nnn(CC3CC3)c21.O=C(O)C(F)(F)F.O=C(O)C(F)(F)F (stereo not drawn),-5.053
17,COCCc1noc(CN2CCCC2Cn2nc(C)nc2C)n1 (stereo not drawn),103.9
18,Cn1cccc1C(=O)NCc1cn2c(n1)CN(c1ncccn1)CC2,-46.58
19,CC(C)(C)c1n[nH]c(C2CN(C(=O)CCC3CC3)CCO2)n1 (stereo not drawn),-7.383
20,COc1ccccc1OCc1cc(C(=O)N2CC=CC2C(C)C)n[nH]1 (stereo not drawn),-7.003
21,COc1cccc(C(O)CN2CCN(c3cccc(C)c3)CC2)c1 (stereo not drawn),140.6
22,CC(C)CN1CCc2c(CN(C)Cc3ccco3)cncc2C1.Cl.Cl.Cl,112.5
23,O=C(CN1CCSC2(CCCCC2)C1)NCC(F)(F)F,-26.69
24,O=C(c1cccn1Cc1cccs1)N1CCCC1Cn1cccn1 (stereo not drawn),4.58
25,Cn1ccnc1C(=O)NCc1cc(=O)n2c(n1)CN(CC1CC1)CCC2,-4.321
26,CCC(NS(=O)(=O)c1ccc(C(=O)NC2CC2)cc1)c1ccnn1C (stereo not drawn),-9.031

row,SMILES,Percent Effect [%]
1,COCC1CN(C(=O)c2cnc(C)cn2)Cc2ncnn2C1 (stereo not drawn),-2.14
2,O=C(c1cccnc1N1CCOC(c2ccc(F)cc2)C1)N1CCCC1 (stereo not drawn),5.755
3,CC(NCc1cnc(C2CCC2)s1)c1ccc(-n2cccn2)cc1 (stereo not drawn),-14.42
4,O=S(=O)(Nc1cnn(C2CCOCC2)c1)c1ccc(F)c(F)c1,-11.58
5,O=C(NCc1cccc(-n2cncn2)c1)NCC(C1CC1)C1CC1,-15.59
6,CNc1ncc(C(=O)N2CC[C@@](O)(C3CCOCC3)[C@H](C)C2)cn1,-7.674
7,CCOC1CCC2(CCN(C(=O)c3c[nH]cn3)CC2)c2ccccc21 (stereo not drawn),107.8
8,CCc1noc(CN(C)C(=O)C(C)(C)Oc2cccc(Cl)c2)n1,11.07
9,COCCc1noc(CN2CCC3(CCCO3)CCC2=O)n1 (stereo not drawn),-3.143
10,Cc1cccc(OCCCNC(=O)Cn2ccc(C)cc2=O)c1,90.13
11,O=C(CCNC(=O)C1CCCC1)NCc1ccccc1Cn1cncn1,1.009
12,Cc1cccc(C(=O)Nc2ccc(OC3CCOCC3)c(C)c2)n1,4.017
13,NC1(c2nc(-c3cccs3)cc(=O)[nH]2)CCCC1,0.7263
14,O=C(O)c1ccnc(-c2ccnc(COc3ccc(Cl)cc3)n2)c1,-21.17
15,O=C(NCc1csc(-c2cccs2)n1)C1NCCc2[nH]cnc21 (stereo not drawn),-2.948
16,CCSCc1ccc(C(=O)N2CCCN(CC)CC2)cc1,93.96
17,CC(=O)N1CCC(C(=O)NCCc2c[nH]c3cc(C)ccc23)CC1,104
18,CCS(=O)(=O)N1CCC2(CN(C(=O)c3cn(C)cn3)C2)C1,-4.508
19,O=c1[nH][nH]cc1-c1ccnc(NCCCN2CCOCC2)n1,116.9
20,CCn1cc(CN2CCCN(C(=O)C3=NN(C)C(=O)CC3)CC2)cn1,3.458
21,COc1cc(-c2cc(=O)[nH]cn2)cc(OC)c1OC,108.3
22,CCc1noc(CN(C)Cc2ccc(N3CCCCC3)cc2)n1,6.491
23,CC(C)c1nc2c(n1C)CCN(CC(=O)Nc1ccncc1)C2,127.6
24,CN(C)C(=O)c1cccc(CCNc2ccccc2S(C)(=O)=O)c1,-12.66
25,O=C1CC(c2cccs2)Cc2nc(O)c(C(=O)N3CCCC3)cc21 (stereo not drawn),-9.305
26,CC1=Nc2c(c(=O)[nH]n2C(C)C)C(c2ccsc2)S1 (stereo not drawn),124.6

row,SMILES,Percent Effect [%]
1,Cc1cc(CN(CC(N)=O)CC(C)C)no1,-21.97
2,O=C(c1ccccn1)N1CCc2nc(-c3cnccn3)nc(O)c2C1,-8.53
3,CCc1c(O)nc(SCC(=O)Nc2ccccc2)n(C(C)CC)c1=O (stereo not drawn),-0.04082
4,Cc1nc(NC2CCCC2)cc(C2CCN2C(=O)c2ccccc2)n1 (stereo not drawn),4.339
5,CN1C(=O)C(c2cccnc2)CC12CCN(Cc1nccs1)CC2 (stereo not drawn),106.4
6,CCCN1CCC(N2CCC(Cn3cc(CC(C)O)nn3)CC2)CC1 (stereo not drawn),-21.76
7,Cc1nc(C)n(CC2CCCCN2CCCS(C)(=O)=O)n1 (stereo not drawn),12.99
8,CC(C)(C)c1nc(CN2CCCC2CCc2ccccc2)no1 (stereo not drawn),0.152
9,CC(C)(C)N1CCN(C(=O)c2cccnc2-n2cncn2)CC1,-9.982
10,CNS(=O)(=O)c1cccc(CNc2cc(C(F)(F)F)ccn2)c1,-5.444
11,O=C(c1cc(COc2ccc3c(c2)OCO3)[nH]n1)N1CC=CC1CO (stereo not drawn),-1.873
12,CCn1cc(N)c(-c2nnc3n2CCC3)n1,92.6
13,CN(C)C1COC2(CCN(C(=O)c3cccnc3)CC2)C1 (stereo not drawn),-11.3
14,Clc1ccccc1C1(c2ccnc(-c3ccncc3)n2)CCNCC1,-9.027
15,O=C(O)C(F)(F)F.O=C(c1ccco1)N1CCc2c(COCC3CC3)cncc2C1,-15.15
16,CN(CCc1ccccn1)Cc1nccn1Cc1ccccc1,8.438
17,COc1ccc(C(=O)N2CCCC3(CCCC(=O)N3C)C2)cc1 (stereo not drawn),91.19
18,O=C1NCCN1C1CCN(Cc2coc(-c3ccccc3)n2)CC1,93.32
19,CN1CCC/C1=N\S(=O)(=O)c1ccc(NC(=O)c2ccc(Cl)cc2)cc1,101.2
20,COCCC(=O)N1CC2(CCN(c3ccccc3)C2)C1,-36.12
21,CN(C)C(=O)[C@H]1C[C@@H]2CN(c3ncccn3)C[C@H]1O2,10.85
22,Cn1cc(C(=O)NCC2CCN(C(=O)NC3CC3)CC2)cn1,82.18
23,CC(=O)N1CCCCC1c1nc2c(c(N3CCCCC3)n1)CN(C)CC2 (stereo not drawn),-9.745
24,Cc1cc(=O)[nH]c(=O)n1COCc1ccccc1,71.08
25,Cc1cc(CN2C[C@@H](N3CCN(C)CC3)[C@H]3OCCC[C@H]32)oc1C.O=C(O)C(F)(F)F.O=C(O)C(F)(F)F.O=C(O)C(F)(F)F,8.988
26,CSC1(CNC(=O)c2cccc(-n3cccn3)c2)CCOCC1,126.6

row,SMILES,Percent Effect [%]
1,N#Cc1cccc(S(=O)(=O)CCN2CCOC2=O)c1,-9.929
2,Cc1ccc(-c2cn3c(n2)CO[C@@H](CNCc2cnn(C)c2)C3)cc1,12.36
3,Clc1ccccc1-c1nnc(CN2CCCC2Cn2cncn2)o1 (stereo not drawn),104.1
4,Cc1nnc(CN(Cc2ccccc2Br)C2CC2)o1,-0.8138
5,COc1ccc(-c2n[nH]cc2CN(C)CCc2scnc2C)c(F)c1,-15.83
6,Cc1cc(C)n(CC2CCCCN2CCC(=O)Nc2cc(C)on2)n1 (stereo not drawn),105.6
7,CN(Cc1ccc2c(c1)OCO2)C(=O)c1ccn(C)c(=O)c1,11.43
8,O=C(c1cc(CC2(NCc3ccccc3)COC2)no1)N1CCCCC1,5.452
9,Br.Cc1ccc(OCCSC2=NCCN2)cc1,1.775
10,Cl.O=C(C1CCCC1)N1C[C@@H](c2ccsc2)[C@@H]2CN(C3CCCC3)CC[C@@H]21,194.4
11,O=C(NCCCn1cccn1)C1CCC(=O)N(Cc2ccccc2F)C1 (stereo not drawn),-2.925
12,CSc1ncc(CNC(C)c2cnn(-c3ccc(F)cc3F)c2C)cn1 (stereo not drawn),-22.9
13,CCc1ccccc1CN1CCN(Cc2ncc[nH]2)[C@H]2CS(=O)(=O)C[C@H]21,21.76
14,Cc1ccc(F)cc1-c1ccc(N)nc1,-13.87
15,COc1cc(CN(C(=O)Nc2cccnc2OC)C2CC2)ccc1O,-7.175
16,Cc1nn(C)c2nc(N(Cc3ccncc3)CC3CCCO3)sc12 (stereo not drawn),-11.41
17,Cc1cc(C(F)(F)F)cc(=O)n1CCn1cc(Cl)cn1,-6.58
18,Cc1ccnc(NC(=O)c2[nH]nc(C(C)C)c2Br)c1,97.23
19,COCCNC(=O)Cn1cc2c(n1)c(C)nn2C(C)C,92.82
20,Cc1[nH]ccc1C(=O)N1CCCC(c2ccc(C(=O)O)cc2)C1 (stereo not drawn),104
21,Cc1cccc(C(=O)N2CCSCC2)c1NC(=O)c1cccnc1,-13.65
22,N#Cc1ccc(N2CCCN(CC(N)=O)CC2)cc1,-2.311
23,Cc1nc(C2CCCN(C(=O)c3cnn(C4CCCCC4)c3)C2)no1 (stereo not drawn),101.3
24,CN(Cc1ccco1)C(=O)NCC(c1cccs1)N(C)C (stereo not drawn),1.793
25,CC(C)(C)C(O)CN1CCN(CC(=O)NC2CCOCC2)CC1 (stereo not drawn),4.367
